# Measurements as given in PubChem BioAssay AID1159580 (chemical genetic matrix, 2015).
# Where “and” joins values, the source holds several entries; their conditions need not be identical. Identical values can stand only once. About 2,000 (36%) of roughly 5,500 compounds were called active. Roughly 18% stayed inconclusive and do not appear here. The list shows a part of the results. A number with no mark means an inactive call. Rule as the data show it: active = normalized growth mostly below about 0.91 (no sharp cut-off); inconclusive = no clear call, values can overlap the other calls; inactive = mostly above about 0.92.
# Experiment: chemical genetic growth profiling, strain panel (AID 1159580);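 also: tested at 20 µM; growth read once vehicle control cultures reached saturation at 30 °C; 1 = growth at the plate median or of vehicle wells; lower values mean less growth of the strain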
# Conditions: S. cerevisiae deletion strains, growth OD
smiles,measurement,setting,value
O=C1c2c(O)ccc(O)c2C(=O)c2c(NCCNCCO)ccc(NCCNCCO)c21,normalized growth,"locus YJR066W, strain TOR1, hits give low values",0.85
same,normalized growth,"locus YJR075W, strain HOC1, hits give low values",0.968
same,normalized growth,"locus YKL009W, strain mrt4, hits give low values",0.925
same,normalized growth,"locus YKL068W, hits give low values",1.06 [resistant] (active)
same,normalized growth,"locus YKL085W, strain MDH1 (second series), hits give low values",1.05
same,normalized growth,"locus YKL085W, strain MDH1, hits give low values",1.05
same,normalized growth,"locus YKL160W, strain elf1, hits give low values",0.858 (active)
same,normalized growth,"locus YKL190W, strain CNB1, hits give low values",0.998
same,normalized growth,"locus YKR001C, strain vps1, hits give low values",0.74 (active)
same,normalized growth,"locus YKR026C, strain gcn3, hits give low values",1.04
same,normalized growth,"locus YKR091W, strain srl3, hits give low values",1.01
same,normalized growth,"locus YLL001W, strain dnm1, hits give low values",0.727 (active)
same,normalized growth,"locus YLL026W, hits give low values",0.914 (active)
same,normalized growth,"locus YLL041C, strain sdh2, hits give low values",1.01
same,normalized growth,"locus YLR027C, strain aat2, hits give low values",0.855 (active)
same,normalized growth,"locus YLR039C, strain RIC1, hits give low values",0.707
same,normalized growth,"locus YLR058C, strain SHM2, hits give low values",1.02
same,normalized growth,"locus YLR102C, strain apc9, hits give low values",1.06
same,normalized growth,"locus YLR113W, strain HOG1, hits give low values",0.828 (active)
same,normalized growth,"locus YLR221C, strain rsa3, hits give low values",0.865 (active)
same,normalized growth,"locus YLR258W, strain gsy2, hits give low values",0.94
same,normalized growth,"locus YLR262C, strain YPT6 (second series), hits give low values",0.443 (active)
same,normalized growth,"locus YLR262C, strain YPT6, hits give low values",0.711
same,normalized growth,"locus YLR268W, strain sec22, hits give low values",0.857 (active)
same,normalized growth,"locus YLR320W, strain mms22, hits give low values",0.248 (active)
same,normalized growth,"locus YLR330W, strain CHS5, hits give low values",1.03
same,normalized growth,"locus YLR342W, strain FKS1 (second series), hits give low values",0.871
same,normalized growth,"locus YLR342W, strain FKS1, hits give low values",0.83 (active)
same,normalized growth,"locus YLR357W, strain rsc2, hits give low values",0.976
same,normalized growth,"locus YLR370C, strain arc18, hits give low values",0.28 (active)
same,normalized growth,"locus YLR371W, strain rom2, hits give low values",1.01
same,normalized growth,"locus YLR384C, strain iki3, hits give low values",0.745 (active)
same,normalized growth,"locus YLR418C, strain cdc73, hits give low values",1.02
same,normalized growth,"locus YML016C, strain PPZ1, hits give low values",1.03
same,normalized growth,"locus YML032C, strain rad52, hits give low values",0.19 (active)
same,normalized growth,"locus YML120C, strain ndi1, hits give low values",0.878 (active)
same,normalized growth,"locus YML124C, strain tub3, hits give low values",1.05
same,normalized growth,"locus YMR058W, strain fet3, hits give low values",0.396 (active)
same,normalized growth,"locus YMR078C, strain ctf18, hits give low values",0.429 (active)
same,normalized growth,"locus YMR125W, strain sto1, hits give low values",0.982
same,normalized growth,"locus YMR129W, hits give low values",0.941
same,normalized growth,"locus YMR205C, strain PFK2, hits give low values",0.975
same,normalized growth,"locus YMR223W, strain ubp8, hits give low values",0.91
same,normalized growth,"locus YMR231W, strain pep5, hits give low values",0.174 (active)
same,normalized growth,"locus YMR263W, strain SAP30, hits give low values",0.954 and 1.02
same,normalized growth,"locus YMR307W, strain GAS1, hits give low values",0.562 (active) and 0.648 (active)
same,normalized growth,"locus YNL067W, strain RPL9B, hits give low values",0.976
same,normalized growth,"locus YNL071W, strain lat1, hits give low values",1.12 [resistant] (active)
same,normalized growth,"locus YNL128W, strain TEP1, hits give low values",1.07
same,normalized growth,"locus YNL175C, strain NOP13, hits give low values",1.07
same,normalized growth,"locus YNL183C, strain NPR1, hits give low values",0.815 (active)
same,normalized growth,"locus YNL197C, strain WHI3, hits give low values",1.06
same,normalized growth,"locus YNL209W, strain ssb2, hits give low values",0.825 (active)
same,normalized growth,"locus YNL224C, strain SQS1, hits give low values",1.08 [resistant] (active)
same,normalized growth,"locus YNL233W, strain BNI4, hits give low values",0.966
same,normalized growth,"locus YNL248C, strain rpa49, hits give low values",0.678 (active)
same,normalized growth,"locus YNL250W, strain rad50, hits give low values",0.181 (active)
same,normalized growth,"locus YNL271C, strain bni1, hits give low values",0.944
same,normalized growth,"locus YNL298W, strain CLA4, hits give low values",0.989
same,normalized growth,"locus YNL307C, strain MCK1, hits give low values",1.08
same,normalized growth,"locus YNL322C, strain KRE1 (second series), hits give low values",0.933
same,normalized growth,"locus YNL322C, strain KRE1, hits give low values",1.01
same,normalized growth,"locus YNR049C, strain mso1, hits give low values",0.912 (active)
same,normalized growth,"locus YNR052C, strain pop2, hits give low values",0.69 (active)
same,normalized growth,"locus YOL006C, strain TOP1, hits give low values",0.424 (active)
same,normalized growth,"locus YOL012C, strain htz1",0.838
same,normalized growth,"locus YOL147C, strain pex11, hits give low values",1.07
same,normalized growth,"locus YOR001W, strain rrp6, hits give low values",0.681 (active)
same,normalized growth,"locus YOR061W, strain CKA2, hits give low values",1.01
same,normalized growth,"locus YOR069W, strain VPS5, hits give low values",1.02
same,normalized growth,"locus YOR070C, strain gyp1, hits give low values",0.734 (active)
same,normalized growth,"locus YOR080W, strain dia2, hits give low values",0.447 (active)
same,normalized growth,"locus YOR083W, strain WHI5 (second series), hits give low values",1
same,normalized growth,"locus YOR083W, strain WHI5, hits give low values",0.726 (active)
same,normalized growth,"locus YOR106W, strain vam3, hits give low values",0.363 (active)
same,normalized growth,"locus YOR136W, strain idh2, hits give low values",1.01
same,normalized growth,"locus YOR144C, strain elg1, hits give low values",0.984
same,normalized growth,"locus YOR184W, strain ser1, hits give low values",0.802 (active)
same,normalized growth,"locus YOR231W, strain MKK1, hits give low values",0.927
same,normalized growth,"locus YOR265W, strain rbl2, hits give low values",0.932
same,normalized growth,"locus YOR270C, strain vph1, hits give low values",0.327 (active)
same,normalized growth,"locus YOR290C, strain snf2, hits give low values",0.653 (active)
same,normalized growth,"locus YOR316C, strain cot1, hits give low values",1.06
same,normalized growth,"locus YPL051W, strain arl3, hits give low values",0.869 (active)
same,normalized growth,"locus YPL055C, strain LGE1, hits give low values",0.868 (active)
same,normalized growth,"locus YPL078C, strain atp4, hits give low values",0.974
same,normalized growth,"locus YPL106C, strain sse1, hits give low values",1.07
same,normalized growth,"locus YPL240C, strain hsp82, hits give low values",1.03
same,normalized growth,"locus YPL241C, strain CIN2, hits give low values",1.04
same,normalized growth,"locus YPL256C, strain CLN2, hits give low values",0.959
same,normalized growth,"locus YPR119W, strain clb2, hits give low values",1.05
same,normalized growth,"locus YPR141C, strain kar3, hits give low values",1.05
same,normalized growth,"locus YPR163C, strain tif3, hits give low values",1.03
same,normalized growth,"locus YPR167C, strain met16, hits give low values",0.993
same,normalized growth,"strain wtn01, hits give low values",0.963
